PubChem BioAssay AID624171 (National Center for Advancing Translational Sciences (NCATS), 2012)
Screen size: about 410,000 compounds; about 1,200 (0.29%) were called active. Another 2% or so got no clear call; they are omitted. Calls follow the shape of the dose curve; as a rule, active = well fitted activation curve with a large enough effect; inconclusive = small, poorly fitted or top-dose-only effect; inactive = flat fitted curve, though single readings scatter. The full list was thinned out, with actives kept by preference.

test: qHTS of Nrf2 Activators; settings: AREc32 ARE-luciferase reporter (MCF7-derived line), luminescence, 24 h; series mostly up to 46.1 µM; activation: at the top concentration; also: nearly all actives have a fitted effect of over 65% in size; as to activation: % of control where 0% means no effect
Excerpt: Many diseases have some form of oxidative stress injury and ties to inflammation, causing a host of problems for the patient. The antioxidant response element (ARE) plays an important role in alleviating the harmful effects of oxidative stress. The antioxidant response element (ARE) is a transcriptional regulatory element involved in the activation of genes coding for a number of antioxidant proteins and detoxifying enzymes. These enzymes work in concert to protect tissues from oxidative insults and chemical toxicities in human hepatocytes and immune cells. The protective effects of ARE activation are primarily triggered through Nrf2 (NF-E2-related factor) binding to and activating AREs. It is known that Nrf2 controls the production of over 250 antioxidant and detoxification proteins (Hu et al., 2006), thereby protecting tissues by increasing cellular antioxidant content and suppressing inflammatory signaling pathways. The transcription factor Nrf2 is a central link between oxidative chemicals, such as phenolic antioxidants and electrophilic compounds, and the activation of ARE. Nrf2 levels are constitutively low as a consequence of its interaction with Keap1, which targets its degradation (Zipper and Mulcahy, 2002). Electrophiles react with key cysteine residues in Keap1, releasing Nrf2 and allowing its translocation to the nucleus. Once within the nucleus, Nrf2 complexes with coactivators such as p300, and binds to the AREs to induce gene transcription of cytoprotective enzymes, resulting in the prevention of toxicity. Activation of Nrf2 protects tissues by increasing cellular antioxidant content and suppressing inflammatory signaling pathways. Identifying novel and potent Nrf2 activators by using the AREc32 cell line to detect ARE activation by small molecules will lead to the identification and development of probes to study protective pathways in multiple tissues. These specific probes are essential to study the ARE pathway, and eventually to determine whether this pathway does activate genes that could protect against a host of diseases, including cardiovascular diseases, obesity, diabetes, Alzheimer's, and Parkinson's disease.
This project's aim is to identify novel and potent Nrf2 activators by using the AREc32 cell line to detect ARE activation by small molecules, which will lead to the identification and development of probes to study the ARE pathway.
NIH Chemical Genomics Center [NCGC]
NIH Molecular Libraries Probe Centers Network [MLPCN]
Assay Submitter (PI): Curtis Klaassen, University of Kansas Medical Center
5 uL of 1000 cells/well of AREc32_Fluc cells are seeded into 1536-well plate in OPTI-MEM medium with 5% FBS. The plates are incubated overnight at 37 deg C with 5% CO2. Then through pin tool transfer, 23 nL of compounds are added to each well before a 24 hr incubation at 37 deg C with 5% CO2. After the addition of 2.5 uL of Steady-Glo. the plates are kept at RT for 30 min, before they are read on the ViewLux.
Potency is read from the fitted curve at half-maximal effect.

activation, inactive:
C/C=C/C(=O)Nc1nnc(C(C)C)s1 5.58%
CCOc1ccccc1C(=O)NC1(C(F)(F)F)C(=O)Nc2c1c(=O)[nH]c(=O)n2-c1ccc(F)cc1 (stereo unspecified) -0.547%
CC(C)(C)OC(=O)N1CCC(c2c(C(=O)N3CCc4ccccc4C3)cnn2-c2ccc(F)cc2)CC1 0.152%
CCOc1cc(-c2nnc(SCC(=O)NC3CCCCC3)nc2-c2ccc(OC)c(OCC)c2)ccc1OC 5.21%
Cc1ccc(-c2noc(-c3nnn(-c4cccc(C(F)(F)F)c4)c3N)n2)cc1 -0.844%
Cc1ccc(-c2csc(C(C#N)=C(O)CN3CCN(C(=O)c4ccco4)CC3)n2)cc1 1.52%
O=C(c1ccncc1)N1CCN(S(=O)(=O)c2cccc([N+](=O)[O-])c2)CC1 2.53%
CCc1ccccc1NC(=O)c1ccc(F)c(S(=O)(=O)NC2CCCCCC2)c1 -1.4%
Fc1ccc(C(Nc2ccc(Cl)c(C(F)(F)F)c2)c2nnc(-c3ccccc3)o2)cc1 (stereo unspecified) 6.99%
COc1ccc(-n2c(C)nc3c(cnn3-c3ccc(F)cc3)c2=O)cc1 0.489%
COc1ccc(-n2c(=O)c3ccccc3n(Cc3ccccc3Cl)c2=O)cc1 -0.065%
Cc1ccccc1CS(=O)(=O)CC1Nc2ccc(C(=O)NCc3ccc(Cl)cc3)cc2NC1=O (stereo unspecified) -0.238%
COc1ccc2c(Cl)c(-c3nnco3)sc2c1 2.03%
CC1CCC2(CC1)N=C(c1ccccc1)C(=O)N2CC(=O)Nc1ccc(F)c(Cl)c1 (stereo unspecified) -0.343%
C=CCSc1nsc(NC(=O)Nc2cccc(C(C)=O)c2)n1 -0.163% [at 9.22 µM]
Cc1cccc2c(=O)cc(CSc3ccccc3NC(=O)C(C)C)[nH]c12 4.34%
O=C1CSC2(C(=O)N(Cc3ccccc3)c3ccccc32)N1c1cccc(F)c1 (stereo unspecified) 1.27%
Cc1ccc(C)c(N2CCN(C(c3ccccc3)c3nnc(-c4ccccc4)o3)CC2)c1 (stereo unspecified) 3.85%
CCn1cc(C(=O)N2CCN(c3cc(Cl)ccc3C)CC2)c(=O)c2cc(S(=O)(=O)N3CCCC3)ccc21 0.498%
CCN(CC)c1ccc(NC(=O)CN2C(=O)c3cccnc3Oc3ccc(Cl)cc32)c(C)c1 -0.609%
CCc1ccccc1OCC(=O)Nc1nnc(C2CC2)s1 -0.969%
CCc1ccc(N2C(=O)CN(S(=O)(=O)CC)CC2(C)C(=O)NC2CCCCC2)cc1 (stereo unspecified) -0.616%
O=S(=O)(c1ccc(C2CCCCC2)cc1)N1CCN(c2ccc(Cl)c(Cl)c2)CC1 -0.996%
Fc1cccc(-n2ncc3c2ncn2nc(-c4ccccc4Cl)nc32)c1 8.11%
CCS(=O)(=O)N1CCN(C(=O)c2cccs2)CC1 -0.56%
CCOc1ccc(CCNC(=O)c2csc3c2CCCCC3)cc1 2.83%
Cc1ccc(Cn2c(CCCNC(=O)C3CCCCC3)nc3ccccc32)cc1 6.06%
Cn1nc(-c2ccccc2)c(-c2ccccc2)c(C(=O)Nc2ccc(S(N)(=O)=O)cc2)c1=O 4.53%
CCC(CC)c1nnc(NC(=O)C2=COCCO2)s1 2.51%
CCN1CCN(c2cc(C)c3cc(NC(=O)c4cc(Cl)ccc4OC)ccc3n2)CC1 0.689%
Cc1ccc(-n2c3nc(=O)[nH]c(=O)c-3cc3c(Cl)cccc32)cc1 0.875%
COc1ccccc1N1CCN(S(=O)(=O)CCNC(=O)COc2ccc(F)cc2)CC1 2.57%
Cc1ccccc1NC(=O)c1cnn(-c2ccccc2)c1NC(=O)c1ccco1 0.175%
CC(Nc1ccc(-c2nc(-c3ccco3)no2)cc1[N+](=O)[O-])c1ccccc1 (stereo unspecified) 28.3%
N/C(=N\OS(=O)(=O)c1cccc([N+](=O)[O-])c1)c1ccncc1 -1.41%
O=C(COc1ccccc1F)OCc1cc(=O)n2nc(C3CCCCC3)sc2n1 0.67%
O=C(Nc1cccc(Cl)c1)c1csnn1 10.6%
CCOc1ccc2nc(N3CCCC(C(=O)Nc4cc(C)ccc4C)C3)sc2c1 (stereo unspecified) -0.0903%
CC(=O)c1cccc(NC(=O)CSc2nc3c(c(=O)[nH]2)CCC3)c1 -0.0762%
O=S(=O)(c1ccc2nc(NCc3ccccc3Cl)ccc2c1)N1CCCCC1 -1.7%
Cc1ccc2cccc(NC(=O)c3cccc4ccccc34)c2n1 4.65%
O=C(Nc1ccc(Cl)cc1)c1csc([C@@H]2O[C@H](CO)[C@H](O)[C@H](O)[C@H]2O)n1 -0.424%

Potency, active:
O=C(Nc1cc(-c2nc3ncccc3o2)ccc1Cl)c1ccco1 6.31 µM
CNc1ccc(-c2nc(-c3ccco3)no2)cc1[N+](=O)[O-] 1.41 µM
N#CC1=C(N)Oc2c(sc3ccccc23)C1c1ccco1 (stereo unspecified) 3.16 µM
C=CCSc1nnc2c(n1)-c1cccc3cccc-2c13 12.6 µM
Cc1csc(NC(=O)Nc2ccccc2[N+](=O)[O-])n1 4.47 µM
COc1ccc(Oc2c(Cl)cnn(-c3ccccc3)c2=O)cc1 12.6 µM
CN(C)CCN=c1cc(-c2ccccc2)oc2ccc(Cl)cc12 11.2 µM
O=C(Nc1ccc(Cl)cc1)c1ccsn1 11.2 µM
NC(=O)COC(=O)/C=C/c1ccc2ccccc2n1 15.8 µM
